Hits are enriched below; roughly 10% of the tested compounds scored in any of these assays.
NIH3T3 tox – Cytotoxic Profiling in NIH 3T3 Cell Line of Diverse Libraries Using Quantitative High-Throughput Screening | NIH 3T3 viability, CellTiter-Glo ATP luminescence, 48-72 h | Potency, µM (titrated, usually from 96.7 µM), for inactives: top-dose activity change, negative = cytotoxicity, hits mostly inhibitors | actives 4.3% (n = 94,000) | AID 1345082, 2018; also: % is scaled to controls: 0 for no effect and ±100 for the full control effect; nearly all actives have a fitted effect of over 55% in size
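Luminescent ATP readout (CellTiter-Glo, 10 min RT) after 48 or 72 hr compound exposure of NIH 3T3 cells seeded at 400 cells/well in 1536-well format; quantitative HTS.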
GPT2 inhibitor – Primary qHTS assay for inhibitors of Glutamate pyruvate transaminase 2 (GPT2). Recombinant GPT2, coupled pyruvate oxidase/HRP Amplex Red fluorescence. Alanine aminotransferase 2 (Homo sapiens), Q8TD30. Potency, µM (series often up to 57.7 µM), without a hit: at the top dose activity change, negative = inhibition, hits mostly inhibitors. actives 0.25% (n = 100,000); also: % is scaled to controls: 0 for no effect and ±100 for the full control effect; nearly all actives have a fitted effect of over 60% in size
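Fluorescence read-out: pyruvate from GPT2 turnover coupled to pyruvate oxidase, HRP and Amplex Red (0.2mM ThPP, 0.2U/mL PO and HRP, 50uM Amplex final). Substrates 250uM a-KG, 2mM L-alanine; enzyme 10ng/uL; 30 min RT.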
NPR1 antag – Natriuretic polypeptide receptor (hNpr1) antagonism - Primary qHTS; Atrial natriuretic peptide receptor 1 (Homo sapiens), P16066; HEK293 hNpr1 GloSensor cGMP, ANP-stimulated luminescence; Potency, µM (highest dose often 46.3 µM), without a hit: at the highest dose activity change, negative = inhibition, hits mostly inhibitors; actives 1.6% (n = 76,000); AID 1347048, 2019; calls by dose curve; also: % is scaled to controls: 0 for no effect and ±100 for the full control effect; nearly all actives have a fitted effect of over 60% in size
Target sequence (P16066 whole entry, looked up): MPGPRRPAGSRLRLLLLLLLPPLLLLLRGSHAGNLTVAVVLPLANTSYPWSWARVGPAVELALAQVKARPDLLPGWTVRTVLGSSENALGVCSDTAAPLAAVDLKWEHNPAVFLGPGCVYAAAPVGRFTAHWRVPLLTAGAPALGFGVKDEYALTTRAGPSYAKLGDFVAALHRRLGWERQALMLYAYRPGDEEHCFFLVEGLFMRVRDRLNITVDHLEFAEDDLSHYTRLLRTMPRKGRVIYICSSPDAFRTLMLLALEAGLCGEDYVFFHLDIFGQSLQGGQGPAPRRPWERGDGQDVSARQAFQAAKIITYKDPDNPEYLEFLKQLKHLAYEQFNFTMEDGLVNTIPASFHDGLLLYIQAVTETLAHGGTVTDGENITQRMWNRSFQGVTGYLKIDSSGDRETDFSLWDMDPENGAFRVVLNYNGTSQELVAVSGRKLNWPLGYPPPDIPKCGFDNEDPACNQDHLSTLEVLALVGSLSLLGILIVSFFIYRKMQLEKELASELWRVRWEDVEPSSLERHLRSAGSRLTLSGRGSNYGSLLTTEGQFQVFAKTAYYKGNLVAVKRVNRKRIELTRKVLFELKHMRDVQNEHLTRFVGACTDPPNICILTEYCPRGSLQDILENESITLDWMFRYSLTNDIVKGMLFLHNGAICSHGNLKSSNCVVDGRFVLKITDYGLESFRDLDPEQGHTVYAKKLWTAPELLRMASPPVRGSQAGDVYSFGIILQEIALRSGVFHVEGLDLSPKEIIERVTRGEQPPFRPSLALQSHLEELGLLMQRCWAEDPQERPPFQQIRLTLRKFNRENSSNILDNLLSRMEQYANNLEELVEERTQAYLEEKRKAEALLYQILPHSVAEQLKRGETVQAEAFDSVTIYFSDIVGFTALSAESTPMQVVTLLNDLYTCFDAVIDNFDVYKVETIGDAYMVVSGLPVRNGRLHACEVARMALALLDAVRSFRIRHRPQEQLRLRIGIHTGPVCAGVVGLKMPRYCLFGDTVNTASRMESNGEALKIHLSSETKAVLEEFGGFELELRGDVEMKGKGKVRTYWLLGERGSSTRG
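HEK293 cells stably expressing human Npr1 and cGMP GloSensor pGS-40F, loaded 2 h with 2% GloSensor reagent, given compound 30 min at room temperature. Luminescence read before and 20 min after 0.1 nM hNppA.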
FLuc inh-1 – Firefly luciferase inhibition profiling of diverse chemical library using quantitative high-throughput screening; AID 1347043, 2019; actives 2.5% (n = 76,000); Luciferin 4-monooxygenase (Photinus pyralis), P08659; Potency, µM (doses to about 115 µM), hits mostly inhibitors; purified P. pyralis luciferase, luminescence, biochemical; also: % is scaled to controls: 0 for no effect and ±100 for the full control effect; nearly all actives have a fitted effect of over 65% in size
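Luminescence read by CCD imaging after purified firefly luciferase (10nM final) was added to substrate buffer holding 10uM D-luciferin and 10uM ATP, pH 7.5, pre-dosed with compound.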
HEK293 tox – Cytotoxic Profiling in HEK 293 Cell Line of Diverse Libraries Using Quantitative High-Throughput Screening; AID 1345083, 2018; Potency, µM (doses to about 115 µM), for inactives: at the top dose activity change, negative = cytotoxicity, usual class: inhibitors; HEK 293 viability, ATP luminescence (CellTiter-Glo), 48-72 h; actives 6.6% (n = 94,000); also: % is scaled to controls: 0 for no effect and ±100 for the full control effect; nearly all actives have a fitted effect of over 60% in size
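HEK 293 seeded at 250 cells/well receive compound via pintool. After 48 or 72 hr at 37 degree Celsius, 5% CO2 and 95% humidity, CellTiter-Glo is dispensed and luminescence read following 10 min at room temperature.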
FLuc SDR no ATP – Firefly luciferase (FLuc-C-HiBiT) SDR gain of signal screen - without ATP; shares compounds with FLuc inh-1; Purified FLuc-C-HiBiT, Nano-Glo HiBiT luminescence, no ATP; Potency, µM (doses to about 32.7 µM), for inactives: at the top dose activation (signal gain), actives largely listed as activators; actives 7.8% (n = 1,300); AID 1963318, 2024; also: nearly all actives have a fitted effect of over 55% in size
FLuc SDR ATP – Firefly luciferase (FLuc-C-HiBiT) SDR gain of signal screen - plus ATP; shares compounds with FLuc inh-1; purified FLuc-C-HiBiT + ATP, HiBiT complementation luminescence; Potency, µM (doses to about 32.7 µM), inactives show top-dose activation (gain of signal), hits mostly activators; actives 8.7% (n = 1,300);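 also: signal reports ligand binding via conformational change of the enzyme rather than luciferase catalysis; % of control where 0% means no effect; nearly all actives have a fitted effect of over 55% in size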
FLuc inh-2 – Firefly luciferase (FLuc-C-HiBiT) enzymatic inhibition screen - Functional assay. shares compounds with FLuc inh-1. purified FLuc-C-HiBiT enzyme, luciferin luminescence. Potency, µM (top dose mostly 32.7 µM), for the others: at the highest dose activity change, negative = inhibition, most hits filed as inhibitors. actives 42% (n = 1,300); also: % is scaled to controls: 0 for no effect and ±100 for the full control effect; nearly all actives have a fitted effect of over 70% in size
* = called active by the depositor; i = inactive; ? = inconclusive; . = not tested or not shown; [ ] = remark or other dose. Unless noted, calls follow the shape of the dose curve; as a rule, active = well fitted curve in the direction sought with a large enough effect; inconclusive = small, poorly fitted or top-dose-only effect, or another doubt; inactive = no such curve, though single readings can be large; an effect the other way counts as inactive or inconclusive. Potency is read from the fitted curve at half-maximal effect.

SMILES	NIH3T3 tox	GPT2 inhibitor	NPR1 antag	FLuc inh-1	HEK293 tox	FLuc SDR no ATP	FLuc SDR ATP	FLuc inh-2
Fc1ccc(-n2ncc3c(N4CCC(Cc5ccccc5)CC4)ncnc32)cc1	.	.	.	.	.	15%	8%	1%
COc1ccc(NC(=O)N[C@@H]2C=C[C@@H](c3c(C)nn(-c4ccc(C(C)C)cc4)c3C)C2)cc1	?	i	-27%	7.9µM*	?	14%	13%	-11%
CC1=NS(=O)(=O)N(C)C=C1C(=O)OCc1nc(-c2cnccn2)no1	1%	4%	2%	i	2%	.	.	.
COCCNC(=O)c1ccc(CC2CCN(C(=O)CCc3ccc(OC)cc3)CC2)cc1	-29%	i	-17%	i	?	.	.	.
O=C(Nc1nc2c(F)cc(F)cc2s1)c1ccc2c(c1)OCCO2	.	.	.	.	.	17%	15%	1.8µM*
CCCC(=O)Nc1cnc(-c2ccc(C)cc2)nc1	-8%	i	?	2µM*	?	?	?	3.5µM*
COc1ccc2oc(=O)c(C(=O)Nc3cccc(C(=O)O)c3)cc2c1	.	.	.	.	.	12µM*	0.05µM*	0.016µM*
COc1ccc(CN2CCNc3cc(-c4ccccc4)ncc3C2)cn1	?	5%[88.5 µM]	-14%[70.6 µM]	14µM*	?	23%[49.3 µM]	14%[49.3 µM]	?
COC(=O)N1CCC(C(=O)N2CCCC(c3nc4ccncc4[nH]3)C2)CC1 (configuration not stated)	1%	-2%	.	.	2%	.	.	.
COc1ccc(-c2cc3c(cn2)CN(Cc2ccncc2)CCN3)cc1	?	-2%[88.5 µM]	?	3.2µM*	?	25%[49.3 µM]	?	?
O=C(COc1ccc(Cl)cc1)Nc1ccc(-c2nc3ccccc3s2)c(O)c1	.	.	.	.	.	15%	11%	1%
CN1CC2(CCOC2)N(C2CCN(C(=O)C3CCCC3)CC2)C1=O (configuration not stated)	-12%	-7%	.	.	-2%	.	.	.
Cc1cc(F)ccc1OC1(C(=O)O)CCN(c2ncnc3nc[nH]c23)CC1	5%	-11%	4%	i	i	10%	7%	3%
COc1ccccc1NC(=O)Cn1c(C)ccc(NC(=O)Nc2ccc(C)cc2)c1=O	22µM*	i	?	0.63µM*	?	?	?	0.7µM*
CCOc1ccccc1C(=O)Nc1nc2c(s1)CC(C)CC2 (configuration not stated)	.	.	.	.	.	14%	8%	4.4µM*
C[S+](=O)([O-])N1CCC(c2nnc3n2C(C(=O)NC2CCCCCC2)CC3)CC1 (configuration not stated)	?	i	.	.	-1%	.	.	.
O=C(c1cccc2ncccc12)N1CCC2(CC1)Nc1ccccc1NC2=O	-22%	-10%	2%	i	?	.	.	.
